Assay outcomes (PubChem)
IL-1B inflam inh: inhibitors of inflammasome signaling (IL-1 beta secretion); activity change, % at 57.5 µM; actives 4.7% (n = 360,000); THP-1 LPS/ATP IL-1B secretion, AlphaLISA, 16 h; active compounds read low; in the data active means activity change below about -50%; inconclusive means mostly about -30% to -49%; further: on the % scale 0 is the no-effect control and ±100 the full control effect
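Secreted IL-1B measured by AlphaLISA bead assay after 16 h compound exposure of THP-1 cells; compounds (final up to 57.5 uM) added 1 h before LPS (250 ng/mL) and ATP (1.25 mM) stimulation; lower signal means less secretion.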
SW480 rereplic: inducers of DNA re-replication in SW480 colon cancer cells | SW480 DNA re-replication, Hoechst DNA content imaging, 48 h | actives 1.8% (n = 340,000) | Potency, µM (titrated, usually from 46.1 µM), for inactives: top-dose re-replication activation, actives largely listed as activators; further: potency means the concentration at half of the fitted maximal effect; % of control where 0% means no effect; nearly all actives have a fitted effect of over 55% in size
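Cells (250 per well) received 23 nL compound or DMSO by pin tool and were kept 48 hr at 37 C, 5% CO2. Nuclei were then stained with Hoechst for 40 min and scanned for DNA content.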
MCF10A rereplic: DNA re-replication induction in MCF 10a cells. MCF 10A DNA re-replication, Hoechst nuclear intensity, 48 h. Potency, µM (highest dose often 46.1 µM), for inactives: top-dose activity, positive = re-replication, most hits filed as activators. AID 624296. actives 2.9% (n = 350,000); further: potency means the concentration at half of the fitted maximal effect; % of control where 0% means no effect; nearly all actives have a fitted effect of over 50% in size
Vif-APOBEC3F blk: blocks the Vif interaction with APOBEC3F; actives 0.2% (n = 390,000); HeLa A3F-eYFP + Vif (tagged APOBEC3F with the HIV-1 protein that degrades it), YFP fluorescence increase; AID 602313; Potency, µM (titrated, usually from 46.1 µM), for the others: top-dose activity, negative = active; further: potency means the concentration at half of the fitted maximal effect; % of control where 0% means no effect; nearly all actives have a fitted effect of over 65% in size
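HeLa cells stably expressing A3F-eYFP plus Vif, plated and incubated overnight at 37 deg C, then exposed to compounds overnight at 37 deg C. Blocked degradation read as raised yellow fluorescence (Ex 488/Em 500-530).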
Vif-A3G inh: Vif-A3G binding inhibition | HeLa A3G-eYFP + Vif (tagged APOBEC3G with the HIV-1 protein that degrades it), YFP fluorescence, overnight | Potency, µM (series often up to 46.1 µM), for inactives: top-dose activity, negative = active, most hits filed as inhibitors | actives 0.076% (n = 410,000); further: potency means the concentration at half of the fitted maximal effect; on the % scale 0 is the no-effect control and ±100 the full control effect; nearly all actives have a fitted effect of over 60% in size
Target sequence (Q9HC16 whole entry, looked up): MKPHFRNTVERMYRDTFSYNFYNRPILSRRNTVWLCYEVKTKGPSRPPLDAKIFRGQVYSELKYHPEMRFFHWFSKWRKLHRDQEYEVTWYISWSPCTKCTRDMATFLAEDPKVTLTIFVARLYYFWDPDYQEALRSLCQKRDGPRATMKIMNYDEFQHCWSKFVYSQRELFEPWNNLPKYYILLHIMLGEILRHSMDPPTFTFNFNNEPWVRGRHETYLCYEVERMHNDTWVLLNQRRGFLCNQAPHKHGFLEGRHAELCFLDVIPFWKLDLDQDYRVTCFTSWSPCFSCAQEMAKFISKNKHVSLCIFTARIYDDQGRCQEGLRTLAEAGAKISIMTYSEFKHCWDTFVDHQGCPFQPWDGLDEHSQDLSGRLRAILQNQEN
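HeLa cells stably expressing Vif and C-terminally eYFP-tagged A3G, seeded overnight at 37 deg C, then exposed to compound by pintool overnight at 37 deg C. Rise in yellow fluorescence (Ex 488/Em 500-530, Acumen) marks blocked Vif-driven A3G degradation.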
Giardia kill: kills Giardia lamblia; AID 540267; Giardia lamblia trophozoite viability; actives 0.15% (n = 340,000); activity change, % at 7.66 µM, hits read low; in the data active means activity change below about -80%; inconclusive means between about -30% and that limit;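 further: parasites exposed to compound for two days anaerobically before the ATP read; on the % scale 0 is the no-effect control and ±100 the full control effect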
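Giardia trophozoites, 100 cells per well, were exposed to compounds for 48 hrs at 37 deg C under anaerobic conditions; viability was then read as ATP content by bioluminescence after 15-30 min at room temperature.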
An asterisk follows results filed as active; u = inconclusive; x = no result shown. The list is not random: actives were taken first. Their share in the collection is about 6.9%. Unless noted, the call rests on the fitted dose curve; in most records, active means well fitted curve in the direction sought with a large enough effect; inconclusive means small, poorly fitted or top-dose-only effect, or another doubt; inactive means no such curve, though single readings can be large; an effect the other way counts as inactive or inconclusive.

SMILES | IL-1B inflam inh | SW480 rereplic | MCF10A rereplic | Vif-APOBEC3F blk | Vif-A3G inh | Giardia kill
COC(=S)Nc1cccc(C(F)(F)F)c1 | x | -14.8% | u | -3.7% | 0.4% | -2.2
COc1ccc2c(c1)c1c(c(=O)n(-c3cccc(C)c3)c(=O)n1CC(=O)NCc1ccc(C)cc1)n2C | x | x | x | -3.9% | 1.1% | x
O=C(Nc1ccc(Br)c2cccnc12)c1cccc2ccccc12 | x | x | x | -4.4% | -4.1% | x
COc1ccc2c(c1)[nH]c1c(Cl)ncnc12 | -95.4* | -0.5% | 0.1% | -18.3% | -3.9% | 22.1
Nn1c(SCc2c(F)cccc2F)nnc1-c1ccccn1 | x | 7.31µM* | 2.4% | u | -0.1% | 13.4
CN1CCN(c2ccc(NC(=O)CSc3nnnn3-c3ccccc3Cl)cc2)CC1 | 31.6 | 20.6µM* | u | u | 0.0% | -3.1
Cc1ccc(-c2[nH]ncc2/C=N/n2c(COc3ccccc3)nc3ccccc3c2=O)cc1 | -91.8* | u | 18.4µM* | -3.7% | 0.5% | -0.2
Cn1cnc2nc(Cl)nc(Cl)c21 | -93.5* | 1.3µM* | 7.31µM* | 2.6% | u | -11.9
O=C(c1cc2ccccc2cc1O)N1CCN(c2cccc(Cl)c2)CC1 | -1.1 | -5.2% | u | -15.5% | -4.5% | 1.1
Clc1ccc(CNc2nc(CN3CCOCC3)nc3scc(-c4ccccc4)c23)cc1 | u | -11.4% | 13µM* | 6.0% | -11.6% | 11.1
O=C(O)CCC(=O)Nc1ccc(-n2ccc(C(F)(F)F)n2)cc1 | 1.3 | -9.3% | 2.0% | -4.4% | 1.1% | -0.7
COc1ccc(-c2nc3sc(CCNC(=O)Cc4ccccc4)c(C)n3n2)cc1 | x | x | x | -4.0% | 4.1% | x
CC(C)Oc1ccc(CNC(=O)c2ccc(NC(=O)c3nsc4ccccc34)cc2)cc1 | x | x | x | 1.1% | -1.0% | x
CC(C)(C)OC(=O)NCCCC[C@H](NC(=O)c1[nH]cnc1C(=O)Nc1ccc(Cl)cc1)C(=O)OC(C)(C)C | -58.4* | 10.7% | u | -9.7% | -1.4% | -2.8
C=C1CCC[C@]2(C)C[C@H]3OC(=O)C(CNC(C)CC)[C@H]3CC12 (some centres not stated) | -96.2* | 12.2% | u | -14.8% | -11.8% | 11.4
C=C1c2nc3ccccc3n2C=C(c2ccc(C)cc2)N1c1ccccc1 | 11.3 | u | 4.61µM* | 3.4% | u | -7.2
O=C(c1ccc2c(=O)n(Cc3ccco3)c(=S)[nH]c2c1)N1CCN(Cc2ccc3c(c2)OCO3)CC1 | x | x | x | x | x | 3.0
CCOC(=O)/C(C#N)=N\Nc1cc(Cl)ccc1OC | 2.0 | u | u | 10µM* | -4.8% | 29.1
Cc1ccc(Sc2nnc(Cc3ccccc3)c3ccccc23)cc1 | -89.0* | u | u | -3.7% | -11.6% | -4.3
O=C1[C@H](Oc2ccccc2)[C@@H](c2ccncc2)N1c1ccncc1 | 4.7 | -0.8% | u | -1.2% | -1.9% | 0.0
CC(C)Cc1cc(C(=O)Nc2sc3c(c2C#N)CCC3)no1 | -5.1 | 1.1% | 2.0% | -14.4% | -14.3% | 16.1
O=c1[nH]sc2ccccc12 | -107.4* | u | u | -2.7% | -6.8% | -3.0
CCc1c(C)sc2c1CCN(C(=O)Nc1cc(Cl)c(OC)cc1OC)C2c1ccccc1 (configuration not stated) | x | x | x | 1.8% | -0.8% | x
Cc1ccc2[nH]c3c(Cl)ncnc3c2c1 | x | 17.4% | 1.7% | 4.7% | 0.9% | -27.6
O=C(c1ccc(NC(=S)Nc2ccc(Cl)c(Cl)c2)cc1)N1CCCC1 | -99.3* | -3.3% | 7.4% | 1.5% | 0.3% | 18.4
COc1ccccc1-n1c(SCC(=O)Nc2ccccc2C)nc(O)cc1=O | 0.0 | -0.5% | -4.0% | -1.6% | 1.2% | -9.2
O=c1[nH]c(N/N=C\c2ccc3c(c2)OCO3)nc2ccccc12 | -24.3 | 4.4% | 19.5% | 0.7% | -3.6% | -2.9
CCn1cc(C(=O)NCc2ccccc2OC)c(=O)c2cc(S(=O)(=O)N3CCCCC3)ccc21 | x | x | x | -4.6% | -1.1% | x
COc1ccc(C(=O)/C=C/c2ccccc2C(F)(F)F)cc1 | -73.1* | 1.3% | 0.6% | -10.8% | -13.8% | -1.2
